Laboratory results: the supplement of paper PMC3484114
± gives the standard deviation.

These molecules were tested on OVCAR-3-derived ovarian cancer stem-like cells (spheroids) (assay: cell growth relative to untreated control; higher = more growth (less inhibition)). Conditions: 2.29 µM; 96 h.
Method in brief: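 After trypsin dissociation, OVCAR-3 spheroid-derived stem-like cells were placed in ultra-low attachment 96-well plates at 50,000 cells/mL in stem cell medium and preincubated for 24 h. Treatment at 2.29 uM followed for 96 h at 37°C, 5% CO2, with 4 replicate wells per compound. A 4 h TOX8 resazurin fluorescence read (ex 560/em 590 nm) gave viability, from which percent growth relative to untreated wells was derived after blank subtraction and Grubbs outlier removal.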
With `CC(=O)C1=C(O)C2(O)C(=O)c3c(c(C)c4ccc(C)c(O)c4c3O)CC2C(N)C1=O` (stereo not given) the cell growth was 118 ± 30%. `COc1ccc2nc(NC(=O)C(=O)CC(=O)c3ccc(Cl)cc3)sc2c1` gave a cell growth of 109 ± 40%. `Clc1ccc(C(c2ccccc2Cl)C(Cl)Cl)cc1` (stereo not given) was tested, and the cell growth was 128 ± 48%. `O=[N+]([O-])c1cccc2c(N=Nc3ccc4ccccc4c3O)c(O)cc(S(=O)(=O)O)c12` was tested, and the cell growth was 74.2 ± 40%. For `COc1ccc2cc1Oc1ccc(cc1)CC1c3cc(c(OC)cc3CCN1C)Oc1c(OC)c(OC)cc3c1C(C2)N(C)CC3` (stereo not given), the cell growth was 88.5 ± 18%. With `O=C1c2ccccc2C(=O)c2c(NCCNCCO)ccc(O)c21` the cell growth was 67.2 ± 44%. `C/C(=N\NC(=S)N(C)C)c1ccccn1.[Cu][Br]` showed a cell growth of 11.1 ± 5.9%. For `COC(=O)c1ccccc1OCc1cc(=O)oc2ccc(C)cc12`, the cell growth was 115 ± 20%. For `CCOc1cccc(/C=N/N=C2\C(=O)Nc3c(Cl)cc(Cl)cc32)c1O`, the cell growth was 85.4 ± 13%. `O=C(NC(=O)c1c(Cl)nc2sccn12)Nc1ccc(Cl)cc1` showed a cell growth of 136 ± 25%. `CC[C@]1(O)C[C@H]2CN(CCc3c([nH]c4ccccc34)[C@@](C(=O)OC)(c3cc4c(cc3OC)N(C=O)[C@H]3[C@@](O)(C(=O)OC)[C@H](OC(C)=O)[C@]5(CC)C=CCN6CC[C@]43[C@@H]65)C2)C1` was tested, and the cell growth was 27 ± 6%. `C/C=C(\CCC1NCCc2c1[nH]c1ccccc21)[Si](C)(C)C` (stereo not given) was tested, and the cell growth was 86.5 ± 9.4%. In the case of `C=C1CC(COc2cc(=O)oc3ccccc23)(c2ccccc2)OC1=O` (stereo not given), the cell growth is reported as 76.3 ± 22%. `COc1ccc(C2=Nc3ccccc3SC(C)C2)cc1` (stereo not given) was tested, and the cell growth was 91.1 ± 17%. `CCOC(=O)/N=C(\N)SCc1ccccc1` gave a cell growth of 78.4 ± 11%. `NC(N)=N/N=C(\c1ccc(Cl)cc1)C1CC1` showed a cell growth of 200 ± 43%. `O=c1ncccn1C1OC(CO)C(O)C1F` (stereo not given) showed a cell growth of 113 ± 22%. `COc1ccc(-n2/c(=N/C(=S)N(C)C)ss/c2=N\C(=S)N(C)C)cc1` gave a cell growth of 111 ± 15%. `Cc1c(Cl)cccc1NC(=O)c1cccc([N+](=O)[O-])c1O` gave a cell growth of 106 ± 20%. With `Nc1nncs1` the cell growth was 98.4 ± 22%. `Cc1ccc(NC(=O)c2cccc([N+](=O)[O-])c2O)c([N+](=O)[O-])c1` showed a cell growth of 86.3 ± 17%. For `Cc1ccc(NC(=O)c2cc3ccccc3c(N=Nc3ccccc3O)c2O)c(C)c1`, the cell growth was 75.2 ± 20%. In the case of `CC(C)C1=C(O)C2=C(C(=O)C1=O)C1(C)CCCC(C)(C)C1CC2O` (stereo not given), the cell growth is reported as 134 ± 36%. Work on `CC(Cc1ccccc1)NC1=NCCO1` (stereo not given) yielded a cell growth of 88.1 ± 13%. In the case of `CCCCC(/C=N/N=C(N)N)CC.Cc1cc(O)c(C(C)C)cc1S(=O)(=O)O`, the cell growth is reported as 91.8 ± 17%. Molecule `Nc1nc(Cl)nc2c1ncn2[C@H]1C[C@H](O)[C@@H](CO)O1` has a cell growth of 82.7 ± 17%. In the case of `O=S(=O)(c1cccc(N=C=S)c1)c1cccc(N=C=S)c1`, the cell growth is reported as 111 ± 11%. For `O=[n+]1c2c(n([O-])c3ccccc31)-c1cccc3cccc-2c13`, the cell growth was 92 ± 21%. Molecule `Cc1c2c(cc3c1[nH]c1ccccc13)C=NCC2` has a cell growth of 227 ± 75%. `N[C@@H](CSC(c1ccccc1)(c1ccccc1)c1ccccc1)C(=O)O` was tested, and the cell growth was 34.8 ± 6.7%. Work on `Clc1cc2nc[nH]c2cc1Cl` yielded a cell growth of 102 ± 31%. For `Cc1ccc(Cl)c2c(N=Nc3ccccc3[N+](=O)[O-])c(O)[nH]c12`, the cell growth was 107 ± 34%. Molecule `N#CC(C#N)=Cc1ccc(Oc2ccccc2)cc1` has a cell growth of 86.2 ± 51%. With `Cc1ccccc1OCC(COC(=O)Nc1ccccc1)OC(=O)Nc1ccccc1` (stereo not given) the cell growth was 111 ± 16%. Work on `CCOC(=O)C(C)NC(=O)N(C)C12CC3CC(CC(C3)C1)C2` (stereo not given) yielded a cell growth of 8 ± 3.5%. `C=C1CC(Cn2cc(Br)c(=O)[nH]c2=O)(c2ccc(-c3ccccc3)cc2)OC1=O` (stereo not given) showed a cell growth of 57.1 ± 20%. For `CO[C@@H]1[C@@H](OC(=O)c2ccc(C)[nH]2)[C@@H](O)[C@H](Oc2ccc3c(O)c(NC(=O)c4c[nH]c(C(=O)Nc5c(O)c6ccc(O[C@@H]7OC(C)(C)[C@H](OC)[C@@H](OC(=O)c8ccc(C)[nH]8)[C@H]7O)c(C)c6oc5=O)c4C)c(=O)oc3c2C)OC1(C)C`, the cell growth was 100 ± 22%. In the case of `COC(=O)C1(C)CCCC2(C)C3CCC4CC3(C=C4CO)CCC12` (stereo not given), the cell growth is reported as 95.7 ± 14%. In the case of `CC1(C)C(O)OC(O)C1(C)C` (stereo not given), the cell growth is reported as 9.3 ± 2%. `CC1(C)NC(=O)N(CCCCCCN2C(=O)NC(C)(C)C2=O)C1=O` was tested, and the cell growth was 85.8 ± 22%.
